# Assay results: PubChem BioAssay
# “And” between values parts separate entries of the source, which are not always exact repeats. Equal values may be shown once. Records with an inconclusive call do not appear. Some structures have more than one record in an assay (separate samples or runs), and their calls can disagree. The source made the active and inactive calls. Unless noted, the rule behind the calls is not given here.
# Experiments:
# [1] = test system: Neuropilin-2 / VEGF-C interaction (human); assay: small molecules blocking Neuropilin-2/VEGF-C interaction – biochemical, microplate binding format, z-score (AID 743281); settings: microplate NRP2/VEGF-C binding assay; stronger effect = lower value
# [2] = viability loss in pontine glioma line – cell-based, SU-DIPG-XVII, MIPE5.0, CellTiter-Glo, qHTS, dose response (AID 1347060; cut-off not given, nearly all actives have AC50 up to about 26 µM); settings: CellTiter-Glo ATP luminescence
# [3] = viability loss in pontine glioma line – cell-based, SU-DIPG-XIII, MIPE4.0, CellTiter-Glo, qHTS, dose response (AID 1347061; cut-off not given, nearly all actives have AC50 up to about 37 µM;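 note: cells exposed to compound for 48 hours before readout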); settings: CellTiter-Glo ATP luminescence
# [4] = viability loss in pontine glioma line – cell-based, JHH-DIPG-1, MIPE4.0, CellTiter-Glo, qHTS, dose response (AID 1347062; cut-off not given, nearly all actives have AC50 up to about 27 µM); settings: JHH-DIPG-1 viability, CellTiter-Glo ATP luminescence
# [5] = viability loss in pontine glioma line – cell-based, SU-DIPG-IV, MIPE4.0, CellTiter-Glo, qHTS, dose response (AID 1347063; cut-off not given, nearly all actives have AC50 up to about 30 µM;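 note: compound exposure lasted 48 hours before the viability readout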); settings: CellTiter-Glo ATP luminescence
# [6] = viability loss in pontine glioma line – cell-based, SU-DIPG-XIII, MIPE5.0, CellTiter-Glo, qHTS, dose response (AID 1347064; cut-off not given, nearly all actives have AC50 up to about 23 µM); settings: CellTiter-Glo ATP luminescence
# [7] = viability loss in pontine glioma line – cell-based, SU-DIPG-XXV, MIPE5.0, CellTiter-Glo, qHTS, dose response (AID 1347065; cut-off not given, nearly all actives have AC50 up to about 26 µM;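 note: cells exposed to compound for 48 hours before ATP readout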); settings: CellTiter-Glo ATP luminescence
# [8] = growth inhibition of DIPG cells – cell-based, MIPE4.0 library, CellTiter-Glo luminescence, qHTS (AID 1347066; cut-off not given, nearly all actives have AC50 up to about 30 µM;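 note: cells exposed to compound for 48 hours before readout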); settings: SU-DIPG-VI viability, CellTiter-Glo ATP luminescence
# [9] = JHH-DIPG-1 glioma cell viability, MIPE5.0 library, CellTiter-Glo luminescence, qHTS (AID 1347067; cut-off not given, nearly all actives have AC50 up to about 26 µM;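 note: cells exposed to compound for 48 hours before readout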); settings: JHH-DIPG-1 glioma viability, CellTiter-Glo ATP luminescence
# [10] = growth inhibition of DIPG cells – cell-based, MIPE5.0 library, qHTS (AID 1347068; cut-off not given, nearly all actives have IC50 up to about 30 µM); settings: SU-DIPG-XXV viability
# [11] = target: ATP-dependent translocase ABCB1 (Homo sapiens) (UniProt P08183); assay: P-glycoprotein substrate transport blockade – cell-based (AID 377; in the data active = fluorescence slope change above about 50%); settings: MDR1-expressing cells, fluorescent substrate accumulation slope; stronger effect = higher value; concentration not given here
# Chain of ATP-dependent translocase ABCB1 (Homo sapiens) (P08183 whole entry, looked up): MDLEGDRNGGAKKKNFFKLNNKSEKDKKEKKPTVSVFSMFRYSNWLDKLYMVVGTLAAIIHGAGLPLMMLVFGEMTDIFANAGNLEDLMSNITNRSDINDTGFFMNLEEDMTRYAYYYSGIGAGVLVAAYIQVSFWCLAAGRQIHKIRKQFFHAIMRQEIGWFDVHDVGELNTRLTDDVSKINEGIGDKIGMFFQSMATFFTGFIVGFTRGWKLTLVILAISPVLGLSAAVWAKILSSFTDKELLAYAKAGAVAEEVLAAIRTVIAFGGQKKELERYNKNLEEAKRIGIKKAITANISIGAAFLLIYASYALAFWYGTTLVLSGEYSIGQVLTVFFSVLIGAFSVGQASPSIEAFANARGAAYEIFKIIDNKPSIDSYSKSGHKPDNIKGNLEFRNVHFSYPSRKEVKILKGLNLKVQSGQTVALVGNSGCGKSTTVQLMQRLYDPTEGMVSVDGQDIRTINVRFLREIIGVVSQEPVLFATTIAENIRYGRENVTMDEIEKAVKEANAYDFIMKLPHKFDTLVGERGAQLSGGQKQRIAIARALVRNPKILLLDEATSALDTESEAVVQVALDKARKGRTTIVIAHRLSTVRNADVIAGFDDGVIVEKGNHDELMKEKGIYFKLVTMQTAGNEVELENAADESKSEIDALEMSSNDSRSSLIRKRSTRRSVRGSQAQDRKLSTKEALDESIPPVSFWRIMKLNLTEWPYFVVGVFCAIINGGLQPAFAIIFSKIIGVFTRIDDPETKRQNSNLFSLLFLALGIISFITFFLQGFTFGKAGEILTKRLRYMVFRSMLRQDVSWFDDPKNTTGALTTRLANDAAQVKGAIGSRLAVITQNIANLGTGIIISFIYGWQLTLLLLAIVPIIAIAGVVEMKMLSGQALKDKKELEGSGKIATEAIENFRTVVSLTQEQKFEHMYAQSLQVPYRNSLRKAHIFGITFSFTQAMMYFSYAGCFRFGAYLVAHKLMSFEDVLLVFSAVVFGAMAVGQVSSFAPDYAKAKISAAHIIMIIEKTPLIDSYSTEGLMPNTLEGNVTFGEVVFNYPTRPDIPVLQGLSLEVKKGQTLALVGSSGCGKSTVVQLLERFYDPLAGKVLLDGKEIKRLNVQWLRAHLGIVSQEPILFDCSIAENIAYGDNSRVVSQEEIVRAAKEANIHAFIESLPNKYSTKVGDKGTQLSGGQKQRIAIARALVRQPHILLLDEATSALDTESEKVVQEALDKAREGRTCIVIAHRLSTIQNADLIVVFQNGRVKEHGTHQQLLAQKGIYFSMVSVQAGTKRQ
# [12] = compounds altering circadian rhythm period length – cell-based, LOPAC library, luminescence reporter (AID 2774); settings: circadian reporter cells, at 7 µM, actives lie on both sides;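 note: values are relative to mean of DMSO wells on each plate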
# [13] = test system: Hepatitis C virus NS3 helicase; assay: blockers of NS3h binding to ssDNA – biochemical, fluorescence polarization, LOPAC1280 library, primary screen (AID 687035; in the data active = inhibition above about 37%); settings: Purified HCV NS3 helicase, Cy5-dT15 ssDNA binding fluorescence polarization; stronger effect = higher value; concentration not given here
# [14] = compounds altering Cy5-DNA-NS3h complex signal – biochemical, LOPAC1280, artefact control for HCV NS3 helicase inhibitor project (AID 687037); settings: Cy5-DNA-NS3h complex fluorescence interference counterscreen
# [15] = blockers of cellular phospholipid synthesis – cell-based, LOPAC library, screen 4, primary screen (AID 1347384); settings: animal cells, phospholipid biosynthesis inhibition screen; at 10 µM
# [16] = GFP-Q80 aggregate reduction, neuronal-like cells, cell-based, NGF-treated PC12, GFPQ80 (AID 1614); settings: PC12 NGF-treated GFP-polyQ80 inclusion reduction;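 note: lower means fewer inclusions and 0 means no inclusions at all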
# [17] = growth inhibition, single agent or in combination, cell-based, chromothripsis tumors, cisplatin or BGB combos (AID 1671449; in the data active = inhibition above about 80%;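 note: cells exposed for 96 hours; 0% = vehicle DMSO and 100% = killing by high DMSO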); settings: LFS_MB_P medulloblastoma cells
# [18] = growth inhibition, single agent and combos, cell-based, chromothripsis tumors, cisplatin or BGB combos (AID 1671450; in the data active = inhibition above about 80%;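 note: cells exposed to compound for four days; 0% = vehicle DMSO and 100% = cell killing by high DMSO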); settings: HDN33 neuroblastoma cells, stronger effect = higher value
# [19] = growth inhibition, single agents and combos, ICB984, cell-based, cisplatin or BGB combos, synergistic combos for chromothripsis tumors (AID 1671451); settings: ICB984 medulloblastoma cells, drug combinations, stronger effect = higher value;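 note: cells exposed for 96 hours before readout; 0% = vehicle DMSO and 100% = killing by high DMSO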
# [20] = growth inhibition, single agents and combos, HTB85, cell-based, BGB or cisplatin IC20 combos, synergistic combos for chromothripsis tumors (AID 1671453; in the data active = inhibition above about 80%;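 note: cells exposed for 96 hours before readout; 0% = vehicle DMSO and 100% = high DMSO killing control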); settings: HTB85 osteosarcoma cells, drug combinations, stronger effect = higher value
structure (smiles),measurement,setting,value
CC(C)C1CCC(C(=O)N[C@H](Cc2ccccc2)C(=O)O)CC1 (some centres undefined),z-score,[1],-0.458 (inactive)
same,outcome,[2],inactive
same,outcome,[3],inactive
same,outcome,[4],inactive
same,outcome,[5],inactive
same,outcome,[6],inactive
same,outcome,[7],inactive
same,outcome,[8],inactive
same,outcome,[9],inactive
same,outcome,[10],inactive
CCCCCCCCCCC[C@@H](C[C@@H]1OC(=O)[C@H]1CCCCCC)OC(=O)[C@H](CC(C)C)NC=O,z-score,[1],-1.43 (inactive)
C[C@H]1C[C@@H]2[C@H]([C@@H](O)C[C@@]3(C)[C@H]2CC[C@]3(O)C(=O)CO)[C@@]2(C)C=CC(=O)C=C12,fluorescence slope change,[11],127% (active)
same,outcome,[2],inactive
same,outcome,[4],inactive
same,outcome,[6],inactive
same,outcome,[7],inactive
same,outcome,[9],inactive
same,outcome,[10],inactive
C[C@]12CCC(=O)C=C1CC[C@@H]1[C@@H]2C(=O)C[C@@]2(C)[C@H]1CC[C@]2(O)C(=O)CO,fluorescence slope change,[11],29.4% (inactive)
same,period change,[12],-0.215 h (inactive)
same,inhibition,[13],1% (inactive)
same,fluorescence ratio (interference),[14],1 (inactive)
same,z-score,[1],0.291 (inactive)
same,outcome,[15],inactive
Cn1c(=O)c2[nH]cnc2n(C)c1=O,fluorescence slope change,[11],7.6% (inactive) and 62.3% (active)
same,inclusion score,[16],1.5
same,period change,[12],0.14 h (inactive)
same,inhibition,[13],-2% (inactive)
same,fluorescence ratio (interference),[14],0.9 (inactive)
same,outcome,[2],inactive
same,outcome,[3],inactive
same,outcome,[4],inactive
same,outcome,[5],inactive
same,outcome,[6],inactive
same,outcome,[7],inactive
same,outcome,[8],inactive
same,outcome,[9],inactive
same,outcome,[10],inactive
same,outcome,[15],inactive
same,inhibition,"[17]; at 0.5 µM, stronger effect = higher value",15.2% (inactive) and -21.4% (inactive) and -26.2% (inactive)
same,inhibition,"[17]; measured here: combination with BGB IC20, at 0.005 µM",-5.83% and -14.3% and -19.1%
same,inhibition,"[17]; measured here: combination with BGB IC40, at 0.005 µM",-32.6% and -34.3% and -25.4%
same,inhibition,"[17]; measured here: combination with BGB IC40, at 0.05 µM",-28.1% and -16.1% and -10.3%
same,inhibition,"[17]; measured here: combination with cisplatin, at 0.5 µM, stronger effect = higher value",57.5% and -49.4% and -30.2%
same,inhibition,"[17]; measured here: combination with cisplatin, at 5 µM, stronger effect = higher value",-12.8% and -12% and -12.6%
same,inhibition,"[18]; BGB combo, at 5 µM",-6.91% and -17% and -18.3%
same,inhibition,[18]; at 0.5 µM,1.38% (inactive) and 2.18% (inactive) and -18.5% (inactive)
same,inhibition,"[18]; cisplatin combo, at 5 µM",14.2% and 15.4% and -46.9%
same,inhibition,"[18]; measured here: with BGB IC20 combination, at 0.5 µM",4.11% and 8.06% and -21.1%
same,inhibition,"[18]; measured here: with cisplatin IC20 combination, at 0.5 µM",9.64% and 13.8% and 3.17%
same,inhibition,"[18]; single agent, at 5 µM",-10.4% and -21.4% and -26.1%
same,inhibition,"[19]; BGB IC20 combo, at 0.005 µM",-1.06% and -2.94% and -4.47%
same,inhibition,"[19]; BGB IC40 combo, at 0.005 µM",-42.4% and 6.67% and -13.1%
same,inhibition,"[19]; BGB IC40 combo, at 0.05 µM",-45.5% and -37.4% and -12%
same,inhibition,[19]; at 0.5 µM,-27.5% (inactive) and -16.4% (inactive) and -30.3% (inactive)
same,inhibition,"[19]; cisplatin combo, at 0.05 µM",-49.6% and -37.4% and -12%
same,inhibition,"[19]; cisplatin combo, at 0.5 µM",-29.5% and -23.4% and -59.1%
same,inhibition,"[19]; cisplatin combo, at 5 µM",-24.5% and 11.4% and -42.2%
same,inhibition,"[19]; measured here: 5 uM single agent, at 5 µM",-5.05% and -45.4% and 1.22%
same,inhibition,[20]; at 0.5 µM,4.06% (inactive) and -19.4% (inactive) and 3.27% (inactive)
same,inhibition,"[20]; measured here: with BGB IC20, at 0.5 µM",-3.78% and -35% and -47%
same,inhibition,"[20]; measured here: with BGB IC20, at 5 µM",-9.64% and -9.51% and -34.2%
same,inhibition,"[20]; measured here: with cisplatin IC20, at 0.5 µM",-5.37% and -29.8% and 44.7%
same,inhibition,"[20]; measured here: with cisplatin IC20, at 5 µM",-42.2% and 14.2% and 0.95%
same,inhibition,"[20]; single agent, at 5 µM",4.95% and 14.1% and 12.1%
C[C@@H]1O[C@@H](OC[C@H]2O[C@@H](Oc3c(-c4ccc(O)c(O)c4)oc4cc(O)cc(O)c4c3=O)[C@H](O)[C@@H](O)[C@@H]2O)[C@H](O)[C@H](O)[C@H]1O,inclusion score,[16],2
same,z-score,[1],0.702 (inactive)
CCS(=O)(=O)CCn1c([N+](=O)[O-])cnc1C,fluorescence slope change,[11],11.6% (inactive)
same,z-score,[1],-0.45 (inactive)
